Screens from PubChem.
MARV entry inh – Marburg virus entry inhibition; actives 1.8% (n = 300,000); Potency, µM (titrated, usually from 37.8 µM), inactives show top-dose activity change, negative = inhibition, hits mostly inhibitors; Marburg virus pseudotyped entry inhibition, cell reporter; calls by dose curve; tested in HEK293 cells; also: potency is read from the fitted curve at half-maximal effect; % is scaled to controls: 0 for no effect and ±100 for the full control effect
CHX counter – affects cycloheximide protein synthesis inhibition readout, counter-screen; cell reporter, cycloheximide protein synthesis inhibition counterscreen; max response, %; actives 12% (n = 300,000); in the data active = max response mostly above about 13%, no sharp cut-off; inactive = mostly below about 14%; also: read at 38.3 µM for the half of the compounds with a filed dose; 0% is about no effect
Vaccinia Venus – inhibitors of vaccinia virus (Venus reporter) | Vaccinia virus Venus reporter expression, fluorescence | Potency, µM (doses to about 36.5 µM), for inactives: at the top dose activity change, negative = inhibition, usual class: inhibitors | actives 0.46% (n = 330,000) | AID 720580; calls by dose curve; tested in A549 cells; also: potency is read from the fitted curve at half-maximal effect; % is scaled to controls: 0 for no effect and ±100 for the full control effect; nearly all actives have a fitted effect of over 30% in size
LASV entry inh – inhibitors of Lassa virus binding or cell entry | Potency, µM (series often up to 37.9 µM), without a hit: top-dose activity change, negative = inhibition, most hits filed as inhibitors | AID 540256 | actives 1.2% (n = 300,000) | Lassa virus pseudotype entry inhibition, cell reporter; calls by dose curve; tested in HEK293 cells; also: potency is read from the fitted curve at half-maximal effect; % is scaled to controls: 0 for no effect and ±100 for the full control effect; nearly all actives have a fitted effect of over 50% in size
Vaccinia mCherry – inhibitors of vaccinia virus infection (mCherry reporter signal); Vaccinia virus mCherry reporter infection, fluorescence; Potency, µM (doses to about 36.5 µM), without a hit: at the highest dose activity change, negative = inhibition, most hits filed as inhibitors; actives 0.63% (n = 310,000); AID 720579; calls by dose curve; tested in A549 cells; also: potency is read from the fitted curve at half-maximal effect; % is scaled to controls: 0 for no effect and ±100 for the full control effect; nearly all actives have a fitted effect of over 35% in size
Shiga toxin inh – blocks Shiga toxin action in Vero cells | Vero cells, Shiga toxin protein synthesis inhibition reporter | inhibition, % at 38.7 µM | actives 9.2% (n = 290,000) | AID 2315; in the data active = inhibition mostly above about 28%, no sharp cut-off; inactive = mostly below about 43%; also: 0% is about no effect
Numbers without * were called inactive; i = inactive; ? = inconclusive; · = no result given; [ ] = another dose, or the depositor's remark. Many of the other results were omitted from the sample, so hits are more common in it than they were.

SMILES	MARV entry inh	CHX counter	Vaccinia Venus	LASV entry inh	Vaccinia mCherry	Shiga toxin inh
O=C(CC1(O)C(=O)Nc2ccccc21)c1ccc(-n2cnnn2)cc1 (centres undefined)	?	24*	9%	-5%[46.1 µM]	-21%	28
Cn1ccsc1=NC(=O)c1ccc(S(=O)(=O)C(F)F)cc1	5%[46.1 µM]	26*	2%	10%[46.1 µM]	-2%	69*
CSc1cccc(NC(=O)CCC(=O)O)c1	2%	7	2%	?	-14%	12
COC(=O)c1sccc1S(=O)(=O)N1CCN(c2cc(Cl)ccc2C)CC1	·	·	2%	-11%[46.1 µM]	-8%	·
COC(=O)c1ccc(C(=O)N=c2sccn2C)cc1	?	40*	-5%	8%	i	79*
Cc1ccc(S(=O)(=O)N2CCCCC2)cc1NC(=O)CNCc1ccco1	·	10	·	·	·	18
Cc1ccc(Nc2c(-c3cccs3)nc3nc(C)cc(C)n23)cc1	28%[46.1 µM]	·	-12%	?	-16%	·
COc1cc(=O)n2c(c1C(=O)N(C)Cc1ccsc1)CCN(Cc1c(C)nn(C)c1Cl)CC2	·	·	-2%	·	-9%	·
Cc1cccc(C)c1-n1c(C)cc(/C=N\Nc2ccc([N+](=O)[O-])cn2)c1C	-24%	28*	?	?	·	67*
S=C(Nc1ccc(Cl)cc1Cl)N1CCCCC1	?	17*	-6%	0%	-17%	52
COc1ccc(NCc2cc3cc4c(cc3n(CC(=O)Nc3ccc(C)c(C)c3)c2=O)OCO4)cc1	·	·	-8%	-18%[46.1 µM]	-15%	·
Cc1ccc2nc(SCC(=O)N3CCC4(CC3)CC4C(=O)Nc3ccc(F)c(F)c3)[nH]c2c1 (centres undefined)	·	·	-8%	·	-6%	·
COc1ccccc1N1CCN(c2ccnc3cc(Cl)ccc23)CC1	?	-4	-28%	?	11µM*	3
Cc1cccc(NC(=O)CSc2nc3nc4c(cc3c(=O)n2-c2ccccc2)CCCC4)c1	10µM*	-2	-12%	-3%	10%	-13
Cc1ccc(-c2nc3cc(NC(=O)C(C)C)ccc3o2)cc1C	?	83*	·	?	·	95*
CCn1c(C)nc2cc(C(=O)OC(C(F)(F)C(F)F)C(F)(F)C(F)F)ccc21	14µM*	45*	-8%	?	-24%	70*
Cn1c(-c2ccc(Cl)nc2)nc2ccccc21	5%[46.1 µM]	15*	-16%	?	-2%	58*
COc1ccc(C(=O)Nc2cnn(Cc3c(F)cccc3Cl)c2)cc1OC	·	12*	·	·	·	20
CC(C)c1ccc(NC(=S)N2CCCC(c3ccc(F)cc3)=N2)cc1	2.5µM*	1	0%	-24%[46.1 µM]	-8%	-8
O=C(Nc1cccs1)Nc1ccc(F)cc1F	12%[46.1 µM]	20*	-17%	?	-15%	37
CCOC(=O)C1CCN(Cc2nc(-c3ccc(OC)c(OC)c3)no2)CC1	-5%	-4	-28%	-13%	·	-14
Cc1ccc(NC(=O)c2cnccn2)cc1S(=O)(=O)N1CCCCCC1	?	·	-20%	?	-5%	·
COC(=O)c1coc(-c2ccc(OC)cc2)c1C(=O)OC	?	43*	-4%	3%	-8%	71
CC(c1ccco1)N(C(=O)c1ccccc1NS(=O)(=O)c1ccc(Cl)c([N+](=O)[O-])c1)c1ccccn1 (centres undefined)	3%	-3	-8%	3%	-13%	39*
CC1(CN2CCCC2)CCC(NC(=O)C(c2ccccc2)c2ccccc2)C(C)(C)O1 (centres undefined)	·	·	-18%	·	-20%	·
SMILES	MARV entry inh	CHX counter	Vaccinia Venus	LASV entry inh	Vaccinia mCherry	Shiga toxin inh
Cc1cc(=O)n2[nH]c(-c3ccc(Cl)cc3)cc2n1	?	36*	-20%	9%	·	82*
Cc1nc2c(c(C)c1CCC(=O)NCc1ccccc1)c(=O)n(C)c(=O)n2C	3%[46.1 µM]	·	8%	?	7%	·
O=C(CSc1nnc(NC(=O)C2CC2)s1)Nc1cccc(F)c1	?	21*	0%	0%	-10%	16
COc1ccc2cc(-c3cccnc3)ncc2c1	·	·	-26%	·	i	·
COc1cc(/C=N/N2C(=O)CSC2=S)ccc1O	11%	9	·	14%	·	-8
O=C(CCCSc1nc2ccccc2s1)NC1=NCCS1	?	18*	·	-24%	·	0
O=C(Cc1cccs1)N/N=C/C=C\c1ccco1	10%[46.1 µM]	12	5%	?	i	-3
Cc1ccsc1CN(C)C(=O)C1CCC(=O)N(CCc2cccc(F)c2)C1 (centres undefined)	·	36*	·	·	·	53*
CCN(CC)C(=O)Cn1c(=O)n(-c2ccc(Cl)cc2)c(=O)c2c3c(sc21)CCCCC3	?	·	?	-2%[46.1 µM]	?	·
OCC1OC(n2cnc3c(Cl)ncnc32)C(O)C1O (centres undefined)	·	·	13%	·	-24%	·
CN(CCc1ccccc1)C(=O)CCc1nnc(Cc2ccc3c(c2)OCO3)o1	15%	13*	-8%	12%	-14%	32
O=C(CCNS(=O)(=O)c1ccccc1F)N1CCN(C(c2ccccc2)c2ccccc2)CC1	?	·	?	?	-23%	·
COc1ccc(Cl)cc1C(=O)NNC(=O)c1ccncc1	·	2	·	·	·	·
COC(=O)c1cc(Cl)ccc1NC(=O)CSc1ncc(S(=O)(=O)c2ccc(Br)cc2)c(=O)[nH]1	?	·	11%	4%[46.1 µM]	16%	·
COc1cccc(-c2cnc(C(O)c3ccc(C(C)(C)C)cc3)[nH]2)c1 (centres undefined)	·	·	-10%	·	14%	·
CCOC(=O)c1c(-c2ccc(C)cc2)csc1NC(=O)C1CCCO1 (centres undefined)	?	6	-11%	?	i	14
Cc1cccc(NC(=O)c2ccccn2)c1C	?	32*	·	?	·	77*
O=C(Nc1cccc(S(=O)(=O)C(F)(F)F)c1)[C@H]1C[C@H](O)[C@@H](CO)O1	·	·	-2%	·	9%	·
CCOC(=O)c1cnc(SCc2ccc(C)cc2)nc1N	-2%	33*	1%	?	-7%	106*
N#Cc1cc2c(nc1SCc1ccccc1)CCC2	1%	1	·	2%	·	-29
CC(OCCN1CCCC1)(c1ccc(F)cc1)c1ccc(F)cc1	?	-2	-20%	2µM*	-27%	-7
COc1ccc(CCNC(=O)c2cc3c(=O)[nH]c4ccc(C)cc4c3s2)cc1OC	0%[46.1 µM]	·	-17%	-29%[46.1 µM]	-18%	·
N#CC(C#N)=C(Nc1ccc(F)cc1)SCc1cccc(F)c1	7.1µM*	-3	?	13µM*	?	2
Nc1c(C(=O)Nc2ccccc2Cl)nnn1-c1ccc2c(c1)OCCO2	7%	33*	-4%	-7%	i	65*
CCOC(=O)[C@@H](CC(=O)O)N1CCCCC1	2%	·	·	·	·	·
CC1CCc2c(sc(NC(=O)c3ccco3)c2C(=O)O)C1 (centres undefined)	3.5µM*	40*	-23%	?	-22%	126*
O=C(CSc1nc(C2CC2)nc2ccccc12)N1CCCCC1	?	-5	-14%	-30%[46.1 µM]	-29%	-5
